Reference: PubChem BioAssay (NCI)
Compounds without any hit were thinned out: in the full panel of roughly 83,000, 20% have a hit.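 In brief: 96-well plates, 48 h treatment, single concentration, percent growth endpoint.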 Calls of active or inactive are those of the source. Rule for the calls: active = growth percent below 10; inactive = the rest.

How the values were obtained:
Assay in all cases: NCI-60 one-dose screen, 48 h (100 = growth as untreated, 0 = no growth, -100 = all killed)
Conditions in all cases: 10 µM unless noted
RPMI-8226 leukemia = tested on: RPMI-8226 leukemia
OVCAR-8 ovarian = tested on: OVCAR-8 ovarian
OVCAR-5 ovarian = tested on: OVCAR-5 ovarian
OVCAR-4 ovarian = tested on: OVCAR-4 ovarian
SK-OV-3 ovarian = tested on: SK-OV-3 ovarian
IGROV1 ovarian = tested on: IGROV1 ovarian
OVCAR-3 ovarian = tested on: OVCAR-3 ovarian
HS 578T breast = tested on: HS 578T breast
NCI/ADR-RES ovarian = tested on: NCI/ADR-RES ovarian
T-47D breast = tested on: T-47D breast
BT-549 breast = tested on: BT-549 breast
MDA-MB-435 melanoma = tested on: MDA-MB-435 melanoma
SW-620 colon = tested on: SW-620 colon
MCF7 breast = tested on: MCF7 breast
HCT-116 colon = tested on: HCT-116 colon
HCC-2998 colon = tested on: HCC-2998 colon
KM12 colon = tested on: KM12 colon

Measured: growth

N#CC1C(C#N)C2c3ccccc3C=CN2C1C(=O)c1ccc(Br)cc1 (configuration not stated)
inactive: RPMI-8226 leukemia 110% | OVCAR-8 ovarian 94.9% | OVCAR-5 ovarian 98% | OVCAR-4 ovarian 54.3% | SK-OV-3 ovarian 108% | IGROV1 ovarian 102% | OVCAR-3 ovarian 109% | HS 578T breast 103% | NCI/ADR-RES ovarian 94.7% | T-47D breast 91.8% | BT-549 breast 103% | MDA-MB-435 melanoma 100% | SW-620 colon 99.2% | MCF7 breast 92.5% | HCT-116 colon 87.7% | HCC-2998 colon 112% | KM12 colon 99.2%

Cc1ccc(NS(=O)(=O)c2ccc(-c3cnc(C4CC4)o3)cc2)cc1C(F)(F)F
inactive: RPMI-8226 leukemia 55.2% | OVCAR-8 ovarian 78.5% | OVCAR-5 ovarian 93.2% | OVCAR-4 ovarian 69.4% | SK-OV-3 ovarian 86.8% | IGROV1 ovarian 51.8% | OVCAR-3 ovarian 24.5% | HS 578T breast 69% | NCI/ADR-RES ovarian 43.3% | T-47D breast 55.1% | BT-549 breast 63.8% | SW-620 colon 37.2% | MCF7 breast 26.6% | HCT-116 colon 41.1% | HCC-2998 colon 84.1% | KM12 colon 38.6%
active: MDA-MB-435 melanoma -4.02%

O=C(O)c1ccc(NCc2cn(-c3ccc(C(F)(F)F)cc3)nc2-c2ccc(C(=O)O)cc2)cc1
inactive: RPMI-8226 leukemia 112% | OVCAR-8 ovarian 103% | OVCAR-5 ovarian 103% | OVCAR-4 ovarian 111% | SK-OV-3 ovarian 113% | IGROV1 ovarian 106% | OVCAR-3 ovarian 115% | HS 578T breast 107% | NCI/ADR-RES ovarian 104% | T-47D breast 100% | BT-549 breast 108% | MDA-MB-435 melanoma 102% | MCF7 breast 96% | HCT-116 colon 109% | HCC-2998 colon 107% | KM12 colon 104%

NC(=S)N1N=C(c2ccccc2)CC1c1cn(-c2ccccc2)nc1-c1ccc(OCc2ccccc2)cc1 (configuration not stated)
inactive: RPMI-8226 leukemia 90.9% | OVCAR-8 ovarian 96.4% | OVCAR-5 ovarian 104% | OVCAR-4 ovarian 109% | SK-OV-3 ovarian 112% | IGROV1 ovarian 113% | OVCAR-3 ovarian 110% | HS 578T breast 96.3% | NCI/ADR-RES ovarian 112% | T-47D breast 95.2% | BT-549 breast 113% | MDA-MB-435 melanoma 109% | SW-620 colon 106% | MCF7 breast 97.3% | HCT-116 colon 88.5% | HCC-2998 colon 103% | KM12 colon 99.5%

COc1ccc(C(=O)c2nc3ccccc3n2CC(=O)c2ccc(F)cc2)cc1
inactive: RPMI-8226 leukemia 81.8% | OVCAR-8 ovarian 89.5% | OVCAR-5 ovarian 82.5% | OVCAR-4 ovarian 73.8% | SK-OV-3 ovarian 116% | IGROV1 ovarian 86.6% | OVCAR-3 ovarian 84.1% | HS 578T breast 103% | NCI/ADR-RES ovarian 58.3% | T-47D breast 91.6% | BT-549 breast 93.2% | SW-620 colon 46% | MCF7 breast 62.9% | HCT-116 colon 89.5% | HCC-2998 colon 65.3% | KM12 colon 56.2%
active: MDA-MB-435 melanoma -16.4%

O=C1NN(C(=O)c2ccccc2)C(c2ccc(Cl)c(Cl)c2)=C/C1=C\c1ccc([N+](=O)[O-])cc1
inactive: RPMI-8226 leukemia 59.2% | OVCAR-8 ovarian 89.3% | OVCAR-5 ovarian 113% | OVCAR-4 ovarian 75.2% | SK-OV-3 ovarian 96.7% | IGROV1 ovarian 84.3% | OVCAR-3 ovarian 86.6% | HS 578T breast 78.3% | NCI/ADR-RES ovarian 92.6% | T-47D breast 76.7% | BT-549 breast 52.4% | MDA-MB-435 melanoma 86.5% | SW-620 colon 42.9% | MCF7 breast 83.6% | HCT-116 colon 90.7% | HCC-2998 colon 44.6% | KM12 colon 51.7%

COc1ccc(C(=O)CC#N)cc1
inactive: RPMI-8226 leukemia 110% | OVCAR-8 ovarian 103% | OVCAR-5 ovarian 105% | OVCAR-4 ovarian 107% | SK-OV-3 ovarian 112% | IGROV1 ovarian 123% | OVCAR-3 ovarian 112% | HS 578T breast 110% | NCI/ADR-RES ovarian 111% | T-47D breast 104% | BT-549 breast 107% | MDA-MB-435 melanoma 132% | SW-620 colon 107% | MCF7 breast 96.7% | HCT-116 colon 106% | HCC-2998 colon 112% | KM12 colon 108%

COc1ccc(C(=O)c2cc(OC)c(OC)c(OC)c2)cc1O
inactive: RPMI-8226 leukemia 12.7% | OVCAR-8 ovarian 14.1% | OVCAR-5 ovarian 31.8% | OVCAR-4 ovarian 30.6% | SK-OV-3 ovarian 37.2% | IGROV1 ovarian 16.2% | HS 578T breast 28.8% | T-47D breast 54.7% | BT-549 breast 12% | SW-620 colon 22.3% | HCC-2998 colon 12.4%
active: OVCAR-3 ovarian -6.73% | NCI/ADR-RES ovarian -32.3% | MDA-MB-435 melanoma -41.1% | MCF7 breast 6.25% | HCT-116 colon 4.24% | KM12 colon 9.38%

CCN(CC)c1ccc(C(=O)c2ccccc2)cc1
inactive: RPMI-8226 leukemia 95.8% | OVCAR-8 ovarian 97% | OVCAR-5 ovarian 100% | OVCAR-4 ovarian 97.3% | SK-OV-3 ovarian 98.6% | IGROV1 ovarian 89.8% | OVCAR-3 ovarian 103% | HS 578T breast 102% | NCI/ADR-RES ovarian 89.4% | T-47D breast 83.3% | BT-549 breast 109% | MDA-MB-435 melanoma 105% | SW-620 colon 102% | MCF7 breast 98.7% | HCT-116 colon 91.3% | HCC-2998 colon 107% | KM12 colon 101%

COc1cc(/C=C\c2cc(OC)c(OC)c(OC)c2)cc(N)c1OC
active: MDA-MB-435 melanoma 1.87%
inactive: RPMI-8226 leukemia 89.7% | OVCAR-8 ovarian 89.3% | OVCAR-5 ovarian 87.7% | OVCAR-4 ovarian 128% | SK-OV-3 ovarian 92.2% | IGROV1 ovarian 74.6% | OVCAR-3 ovarian 99.6% | HS 578T breast 90.1% | NCI/ADR-RES ovarian 69.7% | T-47D breast 82.8% | BT-549 breast 75.9% | SW-620 colon 75% | MCF7 breast 85.4% | HCT-116 colon 79.1% | HCC-2998 colon 73.1% | KM12 colon 54.9%

Cn1cc(-c2nc(-c3c[nH]c4c(Cl)nccc34)cs2)c2cc(F)ccc21
inactive: RPMI-8226 leukemia 90.1% | OVCAR-8 ovarian 89.6% | OVCAR-5 ovarian 119% | OVCAR-4 ovarian 88% | SK-OV-3 ovarian 100% | IGROV1 ovarian 117% | OVCAR-3 ovarian 114% | HS 578T breast 113% | NCI/ADR-RES ovarian 111% | T-47D breast 48.6% | MDA-MB-435 melanoma 98.6% | SW-620 colon 102% | MCF7 breast 68.1% | HCT-116 colon 105% | HCC-2998 colon 119% | KM12 colon 96.4%

O=C1/C=C/[C@@H](O)[C@@H]2C[C@@H](O)C[C@H]2/C=C/CCC[C@H](CCc2ccc3ncccc3c2)O1
active: IGROV1 ovarian -4.38% | OVCAR-3 ovarian -17.5% | NCI/ADR-RES ovarian 2.87% | T-47D breast 0.682% | BT-549 breast 7.66% | MDA-MB-435 melanoma 5.74% | SW-620 colon -14.2% | MCF7 breast 2.74% | HCT-116 colon -53.6% | KM12 colon -40.3%
inactive: RPMI-8226 leukemia 17.7% | OVCAR-8 ovarian 18% | OVCAR-5 ovarian 27.5% | OVCAR-4 ovarian 14.3% | SK-OV-3 ovarian 17.5% | HS 578T breast 41% | HCC-2998 colon 12.9%

Cc1cc(Cl)nc(N(CCNc2ccnc3cc(Cl)ccc23)Cc2ccccn2)n1
inactive: RPMI-8226 leukemia 26.6% | OVCAR-8 ovarian 39.3% | OVCAR-5 ovarian 74.3% | OVCAR-4 ovarian 35% | SK-OV-3 ovarian 82.9% | IGROV1 ovarian 57.5% | HS 578T breast 87.3% | NCI/ADR-RES ovarian 47.5% | BT-549 breast 75.4% | MDA-MB-435 melanoma 61.7% | SW-620 colon 56.6% | MCF7 breast 53.6% | HCT-116 colon 17.3% | HCC-2998 colon 85.7% | KM12 colon 64.1%
active: OVCAR-3 ovarian 3.13% | T-47D breast -19.6%

COc1ccc(-c2cnc3c(-c4cccc5ncccc45)cnn3c2)cc1
inactive: RPMI-8226 leukemia 68.1% | OVCAR-8 ovarian 26.8% | OVCAR-5 ovarian 82.1% | SK-OV-3 ovarian 24.4% | IGROV1 ovarian 45.1% | OVCAR-3 ovarian 57.7% | HS 578T breast 25.4% | NCI/ADR-RES ovarian 45.4% | T-47D breast 45.7% | BT-549 breast 37.1% | MDA-MB-435 melanoma 58% | MCF7 breast 72.2% | HCT-116 colon 11.9% | HCC-2998 colon 90.7% | KM12 colon 69.3%
active: OVCAR-4 ovarian 6.3%

O=C(CSc1nc2sc3c(c2c(=O)n1-c1ccc(Cl)cc1)CCCC3)Nc1nc(-c2cccc(Br)c2)cs1
inactive: RPMI-8226 leukemia 96.4% | OVCAR-8 ovarian 68.1% | OVCAR-5 ovarian 75.7% | OVCAR-4 ovarian 72.9% | SK-OV-3 ovarian 94.2% | IGROV1 ovarian 72.6% | OVCAR-3 ovarian 89% | HS 578T breast 72.6% | NCI/ADR-RES ovarian 80.5% | T-47D breast 76.9% | BT-549 breast 92.1% | MDA-MB-435 melanoma 97.5% | SW-620 colon 78.9% | MCF7 breast 87.4% | HCT-116 colon 81.6% | HCC-2998 colon 107% | KM12 colon 83.8%

CCNc1nc2cc(Nc3ccnc4cc(Cl)ccc34)ccc2o1
inactive: RPMI-8226 leukemia 80.9% | OVCAR-8 ovarian 85.3% | OVCAR-5 ovarian 71.8% | OVCAR-4 ovarian 75.5% | SK-OV-3 ovarian 84.8% | IGROV1 ovarian 70.1% | OVCAR-3 ovarian 80.9% | HS 578T breast 84.5% | NCI/ADR-RES ovarian 52.3% | T-47D breast 66.4% | BT-549 breast 81.4% | SW-620 colon 54.9% | MCF7 breast 40.8% | HCT-116 colon 42.3% | HCC-2998 colon 68.7% | KM12 colon 38%
active: MDA-MB-435 melanoma 9.8%

Cc1cc2cc3ccc(N(C)C)cc3nc2cc1N
inactive: NCI/ADR-RES ovarian 42.4% | BT-549 breast 20.7%
active: RPMI-8226 leukemia -19.1% | OVCAR-8 ovarian -2.19% | OVCAR-5 ovarian 3.07% | OVCAR-4 ovarian -11.9% | SK-OV-3 ovarian -8.06% | IGROV1 ovarian -1.84% | OVCAR-3 ovarian -24.7% | HS 578T breast -32.5% | T-47D breast -9.44% | MDA-MB-435 melanoma 5.71% | SW-620 colon -37.9% | MCF7 breast -4.08% | HCT-116 colon -20% | KM12 colon -20.7%

C#Cc1cccc(NC(=O)Nc2cccc(NC(=O)CCl)c2)c1
active: RPMI-8226 leukemia 9.12% [8.25 µM] | OVCAR-8 ovarian -7.18% [8.25 µM] | OVCAR-4 ovarian -35.9% [8.25 µM] | IGROV1 ovarian -57% [8.25 µM] | OVCAR-3 ovarian -70.8% [8.25 µM] | NCI/ADR-RES ovarian -15.1% [8.25 µM] | BT-549 breast -15.1% [8.25 µM] | MDA-MB-435 melanoma -39.8% [8.25 µM] | SW-620 colon -42.3% [8.25 µM] | MCF7 breast 4.65% [8.25 µM] | HCT-116 colon 2.24% [8.25 µM]
inactive: OVCAR-5 ovarian 12.8% [8.25 µM] | SK-OV-3 ovarian 59% [8.25 µM] | HS 578T breast 29.6% [8.25 µM] | T-47D breast 27.8% [8.25 µM] | HCC-2998 colon 93.6% [8.25 µM] | KM12 colon 32.9% [8.25 µM]
